Bioassay records: PubChem, Center for Chemical Genomics, University of Michigan
Only a selection was taken, and hits are over-represented in it overall.
Dicer processing: human Dicer pre-microRNA cleavage inhibition; Q9UPY3; cat-ELCCA pre-miR-21 Dicer processing, chemiluminescence; active compounds read high; z-score at 25 µM; 6% of 47,000 active; AID 1347074; in the data active = z-score above about 3, passing the limit was not always enough;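 also: plate controls were vehicle for no effect and no enzyme for full effect; higher signal means more uncleaved substrate so more Dicer inhibition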
Target sequence (Q9UPY3 whole entry, looked up): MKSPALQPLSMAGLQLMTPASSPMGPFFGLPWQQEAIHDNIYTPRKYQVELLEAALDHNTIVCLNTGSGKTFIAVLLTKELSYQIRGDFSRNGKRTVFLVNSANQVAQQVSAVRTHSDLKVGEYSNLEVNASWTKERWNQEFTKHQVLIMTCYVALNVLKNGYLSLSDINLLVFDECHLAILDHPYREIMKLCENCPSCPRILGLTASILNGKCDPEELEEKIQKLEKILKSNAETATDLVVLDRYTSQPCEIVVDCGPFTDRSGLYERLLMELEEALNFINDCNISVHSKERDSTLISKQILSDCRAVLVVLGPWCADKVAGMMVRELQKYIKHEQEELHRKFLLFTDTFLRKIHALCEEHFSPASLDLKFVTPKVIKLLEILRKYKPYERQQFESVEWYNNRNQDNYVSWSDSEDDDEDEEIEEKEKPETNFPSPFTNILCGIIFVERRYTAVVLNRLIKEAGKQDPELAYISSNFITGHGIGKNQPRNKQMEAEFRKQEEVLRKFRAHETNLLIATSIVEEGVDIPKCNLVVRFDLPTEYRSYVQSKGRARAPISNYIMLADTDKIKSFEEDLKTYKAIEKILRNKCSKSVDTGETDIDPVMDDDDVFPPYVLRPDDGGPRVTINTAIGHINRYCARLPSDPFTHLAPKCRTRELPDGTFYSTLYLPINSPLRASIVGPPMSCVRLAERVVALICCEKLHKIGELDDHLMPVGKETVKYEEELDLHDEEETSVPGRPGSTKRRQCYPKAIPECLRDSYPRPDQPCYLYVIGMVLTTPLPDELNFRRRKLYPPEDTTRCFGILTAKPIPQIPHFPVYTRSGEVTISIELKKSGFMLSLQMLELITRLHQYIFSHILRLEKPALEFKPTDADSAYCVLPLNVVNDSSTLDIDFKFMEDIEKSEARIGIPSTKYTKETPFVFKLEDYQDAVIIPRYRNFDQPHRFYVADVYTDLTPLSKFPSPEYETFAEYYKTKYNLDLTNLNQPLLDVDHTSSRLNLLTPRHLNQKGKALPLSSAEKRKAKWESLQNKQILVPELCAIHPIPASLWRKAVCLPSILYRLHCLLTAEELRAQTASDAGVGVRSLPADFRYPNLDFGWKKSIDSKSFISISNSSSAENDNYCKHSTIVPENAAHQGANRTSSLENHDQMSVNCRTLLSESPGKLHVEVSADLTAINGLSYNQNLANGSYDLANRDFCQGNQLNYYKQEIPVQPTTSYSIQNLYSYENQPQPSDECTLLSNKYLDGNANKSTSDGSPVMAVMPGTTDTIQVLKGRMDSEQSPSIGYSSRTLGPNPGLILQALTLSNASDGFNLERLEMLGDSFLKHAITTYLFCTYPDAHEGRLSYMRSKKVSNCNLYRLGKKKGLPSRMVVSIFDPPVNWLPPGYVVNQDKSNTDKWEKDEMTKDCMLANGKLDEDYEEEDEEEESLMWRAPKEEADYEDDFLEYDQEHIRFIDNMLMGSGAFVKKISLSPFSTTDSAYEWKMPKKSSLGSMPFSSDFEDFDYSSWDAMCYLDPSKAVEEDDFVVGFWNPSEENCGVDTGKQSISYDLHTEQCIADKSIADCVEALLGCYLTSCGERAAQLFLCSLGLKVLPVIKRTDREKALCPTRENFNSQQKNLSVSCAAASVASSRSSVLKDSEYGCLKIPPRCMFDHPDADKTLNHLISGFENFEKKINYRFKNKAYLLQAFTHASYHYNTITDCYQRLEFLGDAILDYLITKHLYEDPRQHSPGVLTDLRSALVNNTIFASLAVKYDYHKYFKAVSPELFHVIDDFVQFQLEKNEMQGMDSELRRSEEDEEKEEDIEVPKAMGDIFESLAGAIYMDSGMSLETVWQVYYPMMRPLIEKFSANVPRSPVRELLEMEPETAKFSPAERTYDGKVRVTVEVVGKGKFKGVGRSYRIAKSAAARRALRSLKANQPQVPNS
* = called active by the depositor.

SMILES	Dicer processing
CC(C)S(=O)(=O)/C(C#N)=C/c1cnc[nH]1	1.08
O=C(c1ccc(-c2ccccc2)cc1)c1cc2cc([N+](=O)[O-])ccc2o1	1.01
N/C(CC(=O)Nc1ccc(F)c(F)c1F)=N\O	-0.3
Cc1ccc(C2CC(C(F)(F)F)n3ncc(C(=O)NCc4cn(C)nc4C)c3N2)cc1 (stereo not drawn)	-0.66
C/C(=N\NC(=S)NC(C)(C)C)c1cc(F)cc(F)c1O	0.36
Cc1cc(C)nc(-n2nc(C)c3c(=O)oc(C)cc32)n1	-2
Cn1c(=O)[nH]c(=O)c2c1nc(NCCO)n2CC(O)COc1ccccc1 (stereo not drawn)	0.01
COCCCNC(=S)N/N=C/c1ccc(O)cc1O	-2.73
Cn1nnnc1SCCNCc1cc(Br)ccc1OCc1ccccc1F	0.37
O=C(Nc1c(Cl)cc(Cl)cc1Cl)NC1CCN(c2nccc(C(F)(F)F)n2)CC1	-0.42
O=C(NC1CCCCC1)N1CCN(c2ncccc2C(F)(F)F)CC1	0.01
O=c1oc2c(-c3ccc(Cl)cc3)cc(O)cc2s1	11.5*
Cc1c(CC(=O)NNS(=O)(=O)c2ccccc2C(F)(F)F)sc2ccc(Cl)cc12	0.58
CN(C)S(=O)(=O)N(CC(=O)Nc1ccc2c(c1)OCO2)c1ccccc1	-1.14
Cc1cc(Cl)ccc1NCN1C(=O)CCC1=O	5.24*
COC(=O)c1scc(C)c1N(S(=O)(=O)c1ccc(C(F)(F)F)cc1)S(=O)(=O)c1ccc(C(F)(F)F)cc1	1.74
Cc1ccc(I)c(C(=O)OCC(=O)c2ccc(Br)cc2)c1	1.22
COc1ccccc1N1CC(C)(C)C(=O)N(C(=O)c2cccc(C(F)(F)F)c2)C1=S	-2.05
COc1ccc(/C=C2/NC(=S)NC2=O)c(Cl)c1OC	-0.81
COc1ccccc1C(=O)CC1(O)C(=O)N(CCc2ccccc2)c2ccc(Br)cc21 (stereo not drawn)	4.28*
CCOC(=O)CSc1nnc(-c2ccc(C)cc2)o1	2.81
Oc1ccccc1C1=NN2C(C1)c1ccccc1OC2c1ccsc1 (stereo not drawn)	4.55
CC(C)(C)OC(=O)C(C)(C)ONC(=O)Nc1ccc(Cl)cc1	-0.75
COc1ccccc1C1C(C#N)=C2N=C(N)c3ccccc3N2C2=C1C(=O)CCC2 (stereo not drawn)	-1.01
COc1ccc(C2N(S(=O)(=O)c3ccc(C)cc3)CCN2S(=O)(=O)c2ccc(C)cc2)cc1	3.69*
SMILES	Dicer processing
COc1ccc(NC(=O)Nc2cccc(NC(=O)Nc3ccc(OC)cc3)c2F)cc1	-0.32
CCOc1ccc(-c2nc(-c3ccc(-c4ccccc4)nc3OC)no2)cc1	1.88
CC(=O)C1COc2ccc(C)cc2C1=O (stereo not drawn)	-0.81
Cc1nc(SCC(=O)c2ccc(Br)cc2)c(C#N)c(C)c1C	0.45
Nc1ncnc2sc3c(c12)CCCCC3	1.66
Cc1c(NC(=O)Nc2ccccc2)sc2nc(-c3ccc(Cl)cc3)nn12	-2.34
COc1ccc(C2C(C(=O)c3cccs3)=C(O)C(=O)N2c2nncs2)cc1 (stereo not drawn)	-1.18
O=S(=O)(c1cc(Br)c(Br)s1)N1CCCCC1	0.86
Cc1ccc2c(c1)CCCN2C(=O)c1scc(S(=O)(=O)c2ccc(Cl)cc2)c1C	-1.74
Nc1ccc2oc(-c3ccccc3F)nc2c1	2.31
Clc1nc(NCCN2CCOCC2)nc(N2CCC(Cc3ccccc3)CC2)n1	0.1
COc1ccc(S(=O)(=O)N2CCN(C)CC2)c2ccccc12	6.13*
Cn1cnnc1SCC(=O)Nc1ccc(F)cc1F	4.73*
COCCCN=C(Nc1ccc(Br)cc1C)SC	1.88
COc1ccc(C(=O)CSc2n[nH]c(-c3ccco3)n2)cc1	1.35
CCOC(=O)c1c(C)oc2ccc(OC(=O)N3CCOCC3)cc12	1.47
Cc1nc(N2CCN(Cc3ccc4c(c3)OCO4)CC2)[nH]c(=O)c1C	3.23*
Cc1nn(-c2ccccc2)cc1/C=N/Nc1nc2ccccc2s1	2.18
C=CCOc1ccc(/C(O)=C2/C(=O)C(=O)N(CC3CCCO3)C23C(=O)N(C)c2ccccc23)cc1C (stereo not drawn)	5.15*
O=c1c(Oc2ccccc2Cl)c(C(F)(F)F)oc2cc(O)ccc12	3.26*
CCOC(=O)c1sc(SCc2ccc(Cl)cc2)c(S(=O)(=O)C(C)C)c1N	-1.81
COC(=O)c1ccc(C2C(C(=O)OC(C)C)=C(C)NC3=C2C(=O)CC(C)(C)C3)cc1 (stereo not drawn)	-0.93
Clc1ccc(C2=NN3C(C2)c2ccccc2OC3c2ccncc2)cc1 (stereo not drawn)	5.97*
Cn1nnnc1SCCNCc1cccc(OCc2ccccc2)c1	1.07
Cn1cc(Cl)c(/C=C(\C#N)S(=O)(=O)c2ccccc2)n1	0.91
SMILES	Dicer processing
O=C(/C(=N/N=C/c1cccs1)c1ccccc1)c1ccccc1	22.1
Cc1cc2ncc(S(=O)(=O)c3ccc(Cl)cc3)c(C)n2n1	0.23
Cc1nn(C)c2oc(=O)c(Cl)c(C)c12	-0.5
O=C(O)CCCNS(=O)(=O)c1ccc(Cl)cc1	1.21
Cc1cc(=O)n2ncnc2n1CC(=O)NN	3.13*
O=C(NCc1cccs1)Nc1cc2ccccc2s1	-1.26
CC1(C)CC(=O)C2=C(C1)Nc1[nH]n(-c3ccccc3)c(=O)c1C2c1cccnc1 (stereo not drawn)	-0.81
NNC(=O)Nc1ccc(C(F)(F)F)cc1Cl	0.71
O=C(C1=C(O)C(=O)N(c2nncs2)C1c1ccccc1F)c1cccs1 (stereo not drawn)	1.19
CCOc1ccc2nc(NC(=O)c3ccc([N+](=O)[O-])o3)sc2c1	1
CCCCC(=O)Nc1nc2ccc(S(C)(=O)=O)cc2s1	1.48
COc1cc(/C=N/NC(=O)Cn2nnc(-c3c(Cl)cccc3Cl)n2)ccc1OC(=O)C1CC1	1.9
COc1ccc2cccc3c2c1C=CC3=O	4.22*
O=S(=O)(NCc1csc(-c2cccs2)n1)c1ccc(N2CCOCC2)nc1	2.38
COC(=O)C1=C(C)NC2=C(C(=O)CCC2)C1c1cccc(Br)c1 (stereo not drawn)	-0.4
O=[N+]([O-])c1ccc(/C=C/C2Oc3ccccc3C3CC(c4cccs4)=NN23)o1 (stereo not drawn)	6.54*
C#CC(C)(CC)OC(=O)NC(=O)c1c(Cl)cccc1Cl (stereo not drawn)	0.93
CCC(=O)Nc1nonc1-c1nc2ccccc2n1CCC(C)C	-2.54
COc1ccc(N2C(=O)C3ON(c4ccccc4)C(c4ccccc4O)C3C2=O)cc1 (stereo not drawn)	-1.08
NNC(=S)Nc1cccc(Cl)c1Cl	4.28*
CC(=O)n1c(-c2ccc(C)cc2)cc(-c2ccc(C)cc2)c(C#N)c1=O	3.36*
O=C(c1ccco1)N1CCN(Cc2ccc3c(c2)OCO3)CC1	6.17*
CCc1ccccc1NC(c1ccccn1)c1ccc2cccnc2c1O (stereo not drawn)	7.98*
O=C(Oc1c(-c2ccccc2)c(=O)n2c3c(cccc13)CC2)c1cccs1	3.96*
S=C(NCc1csc2ccccc12)c1ccccc1	-1.4
O=C(NCc1ccc(F)cc1)c1cnn2c1NC(c1cccs1)CC2C(F)(F)F (stereo not drawn)	2.22
Nc1nonc1-c1nc2ccccc2n1Cc1ccc(Cl)cc1	1.15
CCOC(=O)c1ccc(OCc2nc(-c3ccc(Br)cc3)no2)cc1	0.22
CN1CCN(c2nc3c(c(=O)n(C)c(=O)n3C)n2CC(O)c2ccccc2)CC1 (stereo not drawn)	-1.55
